These results are taken from PubChem BioAssay (EPA / NIEHS).

Each structure is given as a SMILES string. Results filed as inconclusive are left out. Calls of active or inactive are those of the source. Rule for the calls, unless noted: active = hit-call score of the fitted dose curve at least 0.9, where 1 is the maximum; inconclusive = response in the unintended direction; inactive = score below 0.9.

Read-out in experiment [1]: Cytochrome P450 3A4 (Homo sapiens) (UniProt P08684)
Kind of experiment: CLD_CYP3A4_48hr: CellzDirect (CLD) Gene Expression Assay for xenobiotic metabolism (CYP3A4) at 48 hours (AID 2283698). The essentials: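 CYP3A4 induction read by qNPA chemiluminescence after 48 h, with fresh dosing solutions on consecutive days, in cultured human hepatocytes (two donors). Vehicle 0.2% DMSO as baseline; microscopy-based cytotoxicity annotated yes/no alongside data.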

Read-out in experiment [2]: xenobiotic metabolism (CYP1A2), CYP1A2 (gene 1544)
Kind of experiment: CLD_CYP1A2_48hr: CellzDirect (CLD) Gene Expression Assay for xenobiotic metabolism (CYP1A2) at 48 hours (AID 2283703). The essentials: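 Cytotoxicity was flagged yes/no from morphology, while CYP1A2 transcript induction was detected by qNPA chemiluminescence after a 48-hour exposure. Human primary hepatocyte cultures from separate donors received fresh dosing solutions daily over two days, with 0.2% DMSO as vehicle and baseline.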

Read-out in experiment [3]: xenobiotic metabolism (CYP1A1), CYP1A1 (gene 1543)
Nature of the experiment: CLD_CYP1A1_48hr: CellzDirect (CLD) Gene Expression Assay for xenobiotic metabolism (CYP1A1) at 48 hours (AID 2283705). Put shortly:
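CYP1A1 transcript measured by quantitative nuclease protection (chemiluminescent) 48 h after two daily treatments of human hepatocyte cultures, versus 0.2% DMSO. Morphology-based cytotoxicity flags accompany data; two donor preparations used.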

Read-out in experiment [4]: glucuronosyltransferase (UGT1A1), UGT1A1 (gene 54658)
Kind of experiment: CLD_UGT1A1_48hr: CellzDirect (CLD) Gene Expression Assay for glucuronosyltransferase (UGT1A1) at 48 hours (AID 2283709).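 Note: actives increase expression relative to DMSO so potency refers to induction.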 The essentials:
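Quantitative nuclease protection assay (chemiluminescent) for UGT1A1 mRNA at 48 h in human hepatocyte cultures from two donors, redosed daily with fresh solutions. Induction fitted relative to 0.2% DMSO; phase-contrast morphology annotated cytotoxicity.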

A short description of experiment [5]: CEETOX_H295R_MTT_cell_viability: Viability Assessment in the CeeTox HT-H295R MTT Assay (AID 2283718; active = hit-call score of the fitted dose curve at least 0.9, where 1 is the maximum; inactive = score below 0.9). The essentials:
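Human H295R adrenal cells, prestimulated 48 h with 10 uM forskolin, were exposed 48 h to chemicals in 0.1% DMSO. Viability was measured in the same wells by MTT (0.5 mg/ml, 4 h, 37 C), absorbance 570/650 nm, as percent of controls.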

Experiment [6] can be described thus: Tanguay_ZF_120hpf_ActivityScore_legacy: (Legacy) Oregon State University Tanguay Lab 120 Hour Post-fertilization zebrafish Assay Score for Activity (AID 2283742).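 For AC50: dechorionated Tropical 5D wild-type zebrafish embryos held singly per well.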 Put shortly: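 Dechorionated 5D embryos, one per well, static exposure 6–120 hpf, 28C, sealed and dark; final DMSO 0.64% (vol/vol). Brightfield binary scoring of mortality plus 18 endpoints; gain-of-signal fit versus DMSO baseline.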

The nature of experiment [7]: CLD_ACTIN_48hr: CellzDirect (CLD) Gene Expression Assay for Baseline Control (Actin) at 48 hours (AID 2283702). Put shortly: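 Background-control actin mRNA read by qNPA chemiluminescence at 48 h. Human hepatocyte cultures from two donors received fresh multi-concentration chemical doses daily for two days; 0.2% DMSO served as vehicle baseline.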
Read-out in experiment [8]: Broad substrate specificity ATP-binding cassette transporter ABCG2 (Homo sapiens) (UniProt Q9UNQ0)
Nature of the experiment: CLD_ABCG2_48hr: CellzDirect (CLD) Gene Expression Assay for ABC Transporter (ABCG2) at 48 hours (AID 2283704). Put shortly:
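ABCG2 transcript measured at 48 h by quantitative nuclease protection (chemiluminescent) and fitted for increase relative to 0.2% DMSO. Hepatocyte cultures from separate donors got fresh compound daily over two days; morphology annotated cytotoxicity.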

Read-out in experiment [9]: alkyl and aryl transferase (GSTA2), GSTA2 (gene 2939)
Nature of the experiment: CLD_GSTA2_48hr: CellzDirect (CLD) Gene Expression Assay for alkyl and aryl transferase (GSTA2) at 48 hours (AID 2283708).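 Note: active means mRNA induction above DMSO vehicle baseline.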 Put shortly:
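GSTA2 mRNA quantified by qNPA chemiluminescence in human primary hepatocyte lysates after 48 h of daily fresh chemical dosing. Increases fitted against 0.2% DMSO vehicle baseline; cytotoxicity from morphology annotated yes/no.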

Read-out in experiment [10]: sulfotransferase (SULT2A), SULT2A1 (gene 6822)
Kind of experiment: CLD_SULT2A_48hr: CellzDirect (CLD) Gene Expression Assay for sulfotransferase (SULT2A) at 48 hours (AID 2283710).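 Note: hits raise SULT2A1 transcript above the 0.2% DMSO vehicle baseline.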 Put shortly:
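SULT2A1 transcript measured by qNPA chemiluminescence in human primary hepatocyte cultures after 48 h, with fresh dosing solutions on two consecutive days; gain-of-signal fitting against 0.2% DMSO vehicle; cytotoxicity annotated from phase-contrast morphology.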

The nature of experiment [11]: STM_H9_OrnithineISnorm_perc: Stemina devTOX quickPredict H9 human embryonic stem cell (hESC)-based Assay for Ornithine (ORN) Metabolite Biomarker, Normalized (AID 2283712; active = hit-call score of the fitted dose curve at least 0.9, where 1 is the maximum; inactive = score below 0.9;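 note: ornithine released into spent medium during last day measured by mass spectrometry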). The essentials: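 Ornithine secreted by H9 hESCs after 72h compound treatment (daily media/compound renewal) was quantified in final-day media by UPLC-HRMS. Values are isotope-standard-normalized, expressed relative to 0.1% DMSO, fitted in positive direction.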

Experiment [12] in a line: STM_H9_OrnCyssISnorm_ratio: Stemina devTOX quickPredict H9 human embryonic stem cell (hESC)-based Assay for Ornithine (ORN):Cystine (CYSS) Ratio (AID 2283714). Put shortly: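 UPLC-HRMS of spent media: ORN/CYSS ratio of internal-standard-normalized percentages, DMSO (0.1%) baseline. Pluripotent H9 hESCs, 72h exposure, daily re-dosing with fresh media; last 24h media collected.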

Read-out in experiment [13]: organic anion transporter (SLCO1B1), SLCO1B1 (gene 10599)
Kind of experiment: CLD_SLCO1B1_48hr: CellzDirect (CLD) Gene Expression Assay for organic anion transporter (SLCO1B1) at 48 hours (AID 2283707). Put shortly:
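SLCO1B1 transcript quantified by qNPA with chemiluminescent readout after 48 h of once-daily chemical exposure. Cultured human primary hepatocytes came from two donors, with 0.2% DMSO vehicle; positive-direction fitting against DMSO, cytotoxicity flagged by morphology.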

Read-out in experiment [14]: Cytochrome P450 2B6 (Homo sapiens) (UniProt P20813)
Nature of the experiment: CLD_CYP2B6_48hr: CellzDirect (CLD) Gene Expression Assay for xenobiotic metabolism (CYP2B6) at 48 hours (AID 2283699).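 Note: actives raise transcript level above DMSO so potency reflects induction.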 The essentials:
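CYP2B6 transcript induction, read by quantitative nuclease protection (S1 digestion, chemiluminescent detection) 48 h after dosing, is fitted upward against 0.2% DMSO. Cultured human liver primary cells, two donor preparations, received fresh chemical daily over multiple concentrations.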

Read-out in experiment [15]: HMG-CoA synthase (HMGCS2), HMGCS2 (gene 3158)
Kind of experiment: CLD_HMGCS2_48hr: CellzDirect (CLD) Gene Expression Assay for HMG-CoA synthase (HMGCS2) at 48 hours (AID 2283711). Put shortly: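 mRNA induction read by qNPA chemiluminescence, 48 h after dosing. Cultured primary human liver cells (two donor preparations) received fresh compound daily over two days against 0.2% DMSO vehicle; morphology-based cytotoxicity noted alongside.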

Chain of Cytochrome P450 3A4 (Homo sapiens) (P08684 whole entry, looked up): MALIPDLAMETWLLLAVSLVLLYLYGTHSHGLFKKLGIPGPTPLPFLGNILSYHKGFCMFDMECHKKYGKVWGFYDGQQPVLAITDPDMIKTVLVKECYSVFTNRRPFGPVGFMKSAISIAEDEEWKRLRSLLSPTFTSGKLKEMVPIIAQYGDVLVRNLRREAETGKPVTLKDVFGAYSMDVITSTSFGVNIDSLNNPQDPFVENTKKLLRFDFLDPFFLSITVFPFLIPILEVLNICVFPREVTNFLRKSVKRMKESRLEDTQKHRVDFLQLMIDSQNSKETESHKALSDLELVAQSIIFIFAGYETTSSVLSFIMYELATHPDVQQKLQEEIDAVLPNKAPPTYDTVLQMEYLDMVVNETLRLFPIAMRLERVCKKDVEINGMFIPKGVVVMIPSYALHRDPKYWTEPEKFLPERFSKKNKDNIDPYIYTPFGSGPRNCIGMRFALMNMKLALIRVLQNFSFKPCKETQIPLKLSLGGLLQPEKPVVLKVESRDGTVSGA
Chain of Broad substrate specificity ATP-binding cassette transporter ABCG2 (Homo sapiens) (Q9UNQ0 whole entry, looked up): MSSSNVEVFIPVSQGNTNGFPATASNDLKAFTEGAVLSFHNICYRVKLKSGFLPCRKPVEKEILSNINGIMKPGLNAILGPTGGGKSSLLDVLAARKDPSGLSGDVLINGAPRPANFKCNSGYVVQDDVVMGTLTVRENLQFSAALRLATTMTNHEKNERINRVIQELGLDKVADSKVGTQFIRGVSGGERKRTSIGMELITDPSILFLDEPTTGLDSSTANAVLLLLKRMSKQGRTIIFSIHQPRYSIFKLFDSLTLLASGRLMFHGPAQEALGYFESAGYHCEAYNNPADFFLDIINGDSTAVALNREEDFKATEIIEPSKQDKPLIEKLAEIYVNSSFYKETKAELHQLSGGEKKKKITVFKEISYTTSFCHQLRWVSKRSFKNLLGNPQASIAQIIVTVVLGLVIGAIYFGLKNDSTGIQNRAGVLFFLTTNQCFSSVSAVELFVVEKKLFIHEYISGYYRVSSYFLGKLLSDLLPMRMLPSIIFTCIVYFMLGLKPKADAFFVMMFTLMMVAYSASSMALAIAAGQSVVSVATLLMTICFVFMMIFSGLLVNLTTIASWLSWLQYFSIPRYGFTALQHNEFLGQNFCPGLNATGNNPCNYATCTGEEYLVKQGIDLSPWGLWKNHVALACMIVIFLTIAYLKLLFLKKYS

With `CC(C)NC(=O)N1CC(=O)N(c2cc(Cl)cc(Cl)c2)C1=O`, the AC50 is 13.5 µM (active) in [1], 4.68 µM (active) in experiment [2] and 12.3 µM (active) in [3]. Also, the molecule was called inactive in experiment [4], in [5] and in experiment [6].
On to `Cn1c(-c2ccccc2)cc(-c2ccccc2)[n+]1C`, for which the result in experiment [7], in [8] and in experiment [10] was inactive. Further, the AC50 in experiment [9] is 2.83 µM (active); in [11], 25.3 µM (active); in [12], 20 µM (active).
As for `O=C1C2CC=CCC2C(=O)N1SC(Cl)(Cl)Cl` (stereo not given), the outcome in experiment [8], in [13], in [9], in experiment [10], in [11] and in [5] was inactive. Also, the AC50 in experiment [6] is 43.5 µM (active).
As for `CCSC(=O)N1CCCCCC1`, the AC50 in experiment [1] was 3.97 µM (active). For the same molecule, the call in [7], in [8], in experiment [3], in experiment [9], in experiment [4] and in experiment [5] was inactive.
Take `CCC(C)n1c(=O)[nH]c(C)c(Br)c1=O` (stereo not given): the result in experiment [1], in [4], in experiment [10], in experiment [11], in experiment [5] and in [6] was inactive. Moreover, the AC50 in experiment [2] is 11.8 µM (active).
Consider `CN/C(=N\[N+](=O)[O-])NCc1cnc(Cl)s1`, for which the outcome in experiment [5] was inactive.
Turning to `O=c1n(Cl)c(=O)n(Cl)c(=O)n1Cl`, the molecule was classed as inactive in experiment [14], in experiment [8], in experiment [13], in [9], in experiment [4] and in [10].
Consider `CC1(C)CCC(=Cc2ccc(Cl)cc2)C1(O)Cn1cncn1` (stereo not given), for which the AC50 in [2] was 1.66 µM (active); in experiment [3], 3.17 µM (active); in experiment [11], 78.2 µM (active); in experiment [12], 35 µM (active). Also, the molecule was classed as inactive in [8], in experiment [4], in experiment [10] and in experiment [5].
Turning to `COC(=O)NS(=O)(=O)c1ccc(N)cc1`, the outcome in experiment [1], in [14], in [7], in [3], in experiment [13] and in [4] was inactive. In addition, the outcome in experiment [10] and in experiment [15] was inactive.
Turning to `CCCC(=NOCC)C1=C(O)CC(CC(C)SCC)CC1=O` (stereo not given), the AC50 in experiment [1] was 20 µM (active). Further, the call in [7], in experiment [2], in [13], in experiment [9], in [4] and in experiment [10] was inactive. Further, the molecule was classed as inactive in experiment [15], in [5] and in [6].
In the case of `CC(C)Nc1nc(Cl)nc(NC(C)C)n1`, the AC50 in experiment [1] is 3.54 µM (active); in experiment [4], 5.88 µM (active); in [11], 0.0393 µM (active); in [12], 5.16 µM (active). Besides, the call in [3], in experiment [9], in [10] and in experiment [5] was inactive.
Consider `CNC(=O)Oc1cccc2ccccc12`, for which the molecule was called inactive in experiment [1], in experiment [9], in experiment [4], in experiment [11], in experiment [5] and in experiment [6]. For the same molecule, the figures for the AC50 in [14] and in [12] were 4.42 µM (active) and 2.71 µM (active), respectively.
Consider `CCCCC(O)(Cn1cncn1)c1ccc(Cl)cc1Cl` (stereo not given), for which the AC50 in experiment [1] was 1.89 µM (active); in experiment [2] it was 3.97 µM (active); in experiment [11] it was 85.1 µM (active); in experiment [12] it was 76.5 µM (active). The result in [7], in experiment [8], in experiment [9], in experiment [4] and in experiment [10] was inactive.
`Nc1c(Cl)c(F)nc(OCC(=O)O)c1Cl`: the AC50 in [1] was 0.0004 µM (active). Further, the molecule was classed as inactive in [14], in [7], in [8], in experiment [13], in experiment [4] and in experiment [10]. Besides, the outcome in experiment [15] was inactive.
In the case of `CCNC(=O)NC(=O)C(C#N)=NOC`, the molecule was called inactive in experiment [1], in experiment [7], in experiment [8], in [9], in [4] and in experiment [10]. The result in [11] was inactive. The AC50 in experiment [12] is 77 µM (active); in [6], 32.4 µM (active).
On to `CC(C)C1(C)N=C(c2ncccc2C(=O)O)NC1=O` (stereo not given), for which the result in experiment [1], in experiment [13], in [9], in [4], in [11] and in [6] was inactive.
For the molecule `COP(=S)(OC)Oc1ccc([N+](=O)[O-])c(C)c1`, the AC50 was 0.0472 µM (active) in experiment [1]; 2.67 µM (active) in [14]; 3.97 µM (active) in [2]; 20 µM (active) in experiment [3]; 5.37 µM (active) in [4]. Also, the molecule was classed as inactive in experiment [8], in experiment [9], in experiment [10], in [5] and in experiment [6].
As to `COCc1cnc(C2=NC(C)(C(C)C)C(=O)N2)c(C(=O)O)c1` (stereo not given), the molecule was classed as inactive in [1], in [4], in experiment [10], in experiment [11], in [12] and in experiment [5]. Further, the result in experiment [6] was inactive.
As to `Cc1cnc(C2=NC(C)(C(C)C)C(=O)N2)c(C(=O)O)c1` (stereo not given), the call in experiment [7] and in [10] was inactive.
Consider `CC(C)N1C(=O)c2ccccc2NS1(=O)=O`, for which the molecule was classed as inactive in [1], in experiment [7], in experiment [13], in [9], in [4] and in [10]. For the same molecule, the molecule was called inactive in experiment [15].
